NPR1 activator: GC-A stimulated cGMP production enhancers – HEK293 GC-A cells, cGMP TR-FRET, EC30 ANP, primary screen; Atrial natriuretic peptide receptor 1 (Homo sapiens), P16066; 0% at EC30 ANP, 100% saturating ANP; activation, % at 10 µM; 370,000 tested, 0.14% active; AID 1671463, 2021; in the data active = activation above about 40%
Target sequence (P16066 whole entry, looked up): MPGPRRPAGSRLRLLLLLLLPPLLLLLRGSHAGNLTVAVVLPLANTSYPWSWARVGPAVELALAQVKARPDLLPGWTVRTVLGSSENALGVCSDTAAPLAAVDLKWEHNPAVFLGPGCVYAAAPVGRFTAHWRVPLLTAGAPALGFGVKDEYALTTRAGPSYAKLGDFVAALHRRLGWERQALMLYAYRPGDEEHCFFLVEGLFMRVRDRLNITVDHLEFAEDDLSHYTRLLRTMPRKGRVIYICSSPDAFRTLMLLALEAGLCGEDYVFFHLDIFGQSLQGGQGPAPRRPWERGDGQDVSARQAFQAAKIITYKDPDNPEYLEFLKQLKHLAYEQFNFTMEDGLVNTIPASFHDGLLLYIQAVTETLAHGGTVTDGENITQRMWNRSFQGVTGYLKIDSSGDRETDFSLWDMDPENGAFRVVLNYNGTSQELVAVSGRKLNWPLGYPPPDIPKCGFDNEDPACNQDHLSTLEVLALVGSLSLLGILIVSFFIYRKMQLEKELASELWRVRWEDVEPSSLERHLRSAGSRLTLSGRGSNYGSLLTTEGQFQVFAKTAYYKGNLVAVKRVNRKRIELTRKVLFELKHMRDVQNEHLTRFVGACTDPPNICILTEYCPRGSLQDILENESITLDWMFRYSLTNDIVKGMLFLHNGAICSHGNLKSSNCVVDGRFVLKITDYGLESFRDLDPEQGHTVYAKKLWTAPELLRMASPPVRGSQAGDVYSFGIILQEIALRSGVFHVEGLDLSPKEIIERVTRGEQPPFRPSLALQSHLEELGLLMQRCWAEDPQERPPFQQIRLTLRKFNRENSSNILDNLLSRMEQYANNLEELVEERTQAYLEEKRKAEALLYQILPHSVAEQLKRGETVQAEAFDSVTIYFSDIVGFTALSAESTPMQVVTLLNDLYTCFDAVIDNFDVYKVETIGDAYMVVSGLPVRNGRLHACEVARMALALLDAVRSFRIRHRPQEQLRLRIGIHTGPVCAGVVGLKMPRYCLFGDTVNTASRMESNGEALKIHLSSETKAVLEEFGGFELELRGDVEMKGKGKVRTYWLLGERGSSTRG
NPR2 activator: human GC-B receptor activators, primary screen, HEK293 GC-B cells, cGMP TR-FRET, EC30 CNP; activation, % at 10 µM; 370,000 tested, 0.11% active; 0% at EC30 CNP, 100% saturating CNP; Atrial natriuretic peptide receptor 2 (Homo sapiens), P20594; AID 1920062, 2024;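 active = activation at 10 µM reaching about 35% in either raw or pattern-adjusted values, limit read from the data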
TLR9-MyD88 block: inhibitors of TLR9-MyD88 association in cells, primary screen, cell-based, CHO, BLA complementation, fluorescence; 340,000 tested, 0.21% active; inhibition, % at 4.98 µM; CCF4 FRET ratio;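 active = inhibition above the mean over all tested compounds plus 3 SD, cut at about 21% in these data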
TLR4 MyD88 comp: inhibitors of TLR4-MyD88 association in cells, primary screen, cell-based, HeLa CL3-4, BLA complementation, FRET ratio | inhibition, % at 8.4 µM | HeLa CL3-4 TLR4/MyD88 BLA complementation | Toll-like receptor 4 (Homo sapiens) + Myeloid differentiation primary response protein … | 200,000 tested, 0.18% active | AID 861, 2007; in the data active = inhibition above about 25%
Neddyl block: inhibitors of cullin neddylation, primary screen, biochemical, TR-FRET, uHTS, NAE and Ubc12. inhibition, % at 25 µM. NEDD8-conjugating enzyme Ubc12 (Homo sapiens) + NEDD8-activating enzyme E1 regulatory …. 360,000 tested, 0.58% active; in the data active = inhibition above about 36%
NOD2 RIPK2 PPI: NOD2-RIPK2 binding disruptors in cells, primary screen, fluorescence, CHO cells, BLA complementation; CCF4 ratio; inhibition, % at 4.98 µM; 360,000 tested, 0.38% active; in the data active = inhibition above about 21%
NOD2-RIPK2 conf: NOD2-RIPK2 binding disruptors, retest, confirmation, fluorescence, CHO cells, BLA complementation, triplicate; shares compounds with NOD2 RIPK2 PPI; CCF4 FRET; inhibition, % at 4.98 µM; 1,200 tested, 70% active;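 active = mean inhibition across replicates above a set limit taken from the earlier primary screen, cut at about 21% in these data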
BLA counter: NOD2-RIPK2 counterscreen BLA reporter activity; shares compounds with NOD2 RIPK2 PPI; CHO BLA reporter, CCF4 FRET ratio; inhibition, % at 4.98 µM; 1,200 tested, 57% active; AID 624371;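 active = mean inhibition above the low-control mean inhibition plus three low-control SD, cut at about 11% in these data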
Each line names hits and unclear results; the compound was inactive in the other large screens (follow-up assays come after a bar, where shown). Sampled rows, rich in hits. Any-hit rate of the full collection: about 1.2%.

COc1ccc(S[C@]2(C(=O)N3CCN(c4ncccn4)CC3)CC(=O)N(c3ccc(C#N)cc3)[C@@H]2c2ccc(OC)cc2)cc1	none (no result: TLR9-MyD88 block, TLR4 MyD88 comp, Neddyl block, NOD2 RIPK2 PPI)
CCSc1ccc(-c2cc(NC=O)c3ncc(-c4cccc(C(=O)NCCN(C)C)c4)n3c2)cc1	NOD2 RIPK2 PPI 23.2 (no result: TLR9-MyD88 block, TLR4 MyD88 comp) | NOD2-RIPK2 conf 25.0 | BLA counter inactive
O=C(/C=C/c1ccccc1)c1ccc2c(c1)OCO2	none (no result: TLR4 MyD88 comp)
COc1ccc(O)c(/C=N/NC(=S)NCCc2ccccc2)c1	NOD2 RIPK2 PPI 25.9 (not shown: TLR4 MyD88 comp, Neddyl block) | NOD2-RIPK2 conf 28.6 | BLA counter 23.4
C/C(C=NNC(=O)CSc1nnc(-c2ccc(Cl)cc2)n1-c1ccc(C)cc1)=C\c1ccccc1	none (no result: TLR9-MyD88 block, TLR4 MyD88 comp, Neddyl block, NOD2 RIPK2 PPI)
Cc1ccc(C(=O)N(C)[C@H]2C[C@H]3c4[nH]c5c(-c6ccc7c(c6)OCO7)cccc5c4CCN3C[C@H]2[C@H](C)O)cc1	none (no result: TLR9-MyD88 block, TLR4 MyD88 comp, Neddyl block, NOD2 RIPK2 PPI)
O=Nc1c(O)n(Cc2ccc(Cl)cc2)c2ccccc12	NOD2 RIPK2 PPI 22.5 | NOD2-RIPK2 conf 22.1 | BLA counter 16.9
Cc1cccc2c(N=O)c(O)n(CCc3ccccc3)c12	NOD2 RIPK2 PPI 25.9 (no result: TLR4 MyD88 comp) | NOD2-RIPK2 conf 25.1 | BLA counter 13.8
c1cn2c(NC3CCCCC3)c(-c3ccc(SC4CCCCC4)cc3)nc2cn1	none (no result: TLR4 MyD88 comp)
CCCOc1ccc(NC(=O)C2CC(=O)N/C(=N/N=C(C)/C=C/c3ccc(N(C)C)cc3)S2)cc1 (configuration not stated)	NOD2 RIPK2 PPI 22.2 | NOD2-RIPK2 conf inactive | BLA counter 25.6
CCCCCCCCN1C(=O)[C@@H](CC(=O)NCc2cccc(C(F)(F)F)c2)C[C@@]2(C(=O)OC)C1=C[C@H](C(C)C)O[C@@H]2C1CC1	none (no result: TLR9-MyD88 block, TLR4 MyD88 comp, Neddyl block, NOD2 RIPK2 PPI)
CC1CCN(c2ccc(C(=O)O)cc2NS(=O)(=O)c2ccc(C(C)(C)C)cc2)CC1	none (no result: TLR9-MyD88 block, TLR4 MyD88 comp, Neddyl block, NOD2 RIPK2 PPI)
Nc1c(C(=O)OCC2CCCO2)c2nc3ccccc3nc2n1C1CCCC1 (configuration not stated)	none (not shown: Neddyl block)
Cc1ccccc1NC(=O)C1C2CC/C=C\CCC21 (configuration not stated)	NOD2 RIPK2 PPI 27.1 | NOD2-RIPK2 conf inactive | BLA counter inactive
CN(c1ccccc1)S(=O)(=O)c1ccc(C(=O)NCC(c2ccco2)N2CCCCC2)cc1 (configuration not stated)	NOD2 RIPK2 PPI 24.6 (no result: TLR4 MyD88 comp) | NOD2-RIPK2 conf inactive | BLA counter inactive
CC(C)C[C@@H]1NC(=O)[C@H]2C[C@@]3(C)c4ccccc4N[C@H]3N2C1=O	none (no result: TLR9-MyD88 block, TLR4 MyD88 comp, Neddyl block, NOD2 RIPK2 PPI)
CN(C)Cc1c(O)ccc2cc(-c3nc4ccccc4n3C)c(=O)oc12	NOD2 RIPK2 PPI 31.4 (no result: TLR4 MyD88 comp) | NOD2-RIPK2 conf 32.6 | BLA counter 57.7
COc1cccc(N2CCN(c3ncnc4c3[nH]c3ccc(F)cc34)CC2C)c1 (configuration not stated)	Neddyl block 39.4, NOD2 RIPK2 PPI 28.3 | NOD2-RIPK2 conf inactive | BLA counter inactive
COc1cc2ccc(=O)oc2cc1O	NOD2 RIPK2 PPI 29.6 (no result: TLR4 MyD88 comp) | NOD2-RIPK2 conf inactive | BLA counter 38.5
Cc1cc(NS(=O)(=O)c2ccc(NC(=O)c3cc4ccccc4o3)cc2)nc(C)n1	none
C=C1C(=O)OC2CC1C(O)CC(C)=CCCC(C)=CC(O)CC2C (configuration not stated)	NOD2 RIPK2 PPI 22.8 (no result: TLR4 MyD88 comp) | NOD2-RIPK2 conf inactive | BLA counter 13.1
O=C(C=C=Nc1ccccc1)C(=O)N=C=Cc1ccccc1	NOD2 RIPK2 PPI 27.8 (no result: TLR4 MyD88 comp) | NOD2-RIPK2 conf inactive | BLA counter inactive
C[C@H](O)[C@@H]1CN2CCc3ccc(N4CCOCC4)cc3[C@@H]2C[C@@H]1N(C)CC1CCCCC1	none (no result: TLR9-MyD88 block, TLR4 MyD88 comp, Neddyl block, NOD2 RIPK2 PPI)
CCOC(=O)N1CCC(NC(=O)c2ccc3c(c2)N=C(C)c2c(C)ccc(C)c2S3)CC1	NOD2 RIPK2 PPI 24.4 (no result: TLR4 MyD88 comp) | NOD2-RIPK2 conf inactive | BLA counter inactive
NNc1nc2ccc(F)cc2s1	NOD2 RIPK2 PPI 29.9 | NOD2-RIPK2 conf inactive | BLA counter inactive
COC(=O)Nc1ccc(SCC(=O)c2cccc([N+](=O)[O-])c2)cc1	NOD2 RIPK2 PPI 22.2 (no result: TLR4 MyD88 comp) | NOD2-RIPK2 conf inactive | BLA counter inactive
CC(C)OC(=O)c1c(NC(=O)c2ccco2)sc2c1CCCCC2	none (not shown: Neddyl block)
COc1ccc(-c2cc3ccccc3n2CC(O)CN2CCC(C)CC2)cc1 (configuration not stated)	none
CCOC(=O)CC(S(=O)(=O)c1ccccc1)S(=O)(=O)c1ccccc1	NOD2 RIPK2 PPI 52.3 (no result: TLR4 MyD88 comp) | NOD2-RIPK2 conf inactive | BLA counter inactive
COC(=O)c1ccc2c(c1)C(=O)/C(=C/c1ccc(C)cc1)O2	none
Cc1cc(C)c2c(N)c(C(=O)c3ccccc3)oc2n1	none
CCOC(=O)c1ccc(NC(=O)Cn2nc(C)c3ccccc3c2=O)cc1	none (no result: TLR4 MyD88 comp)
COc1ccc(CN2CCn3ncc(C(=O)Nc4ccccc4)c3C2=O)cc1	NOD2 RIPK2 PPI 22.4 | NOD2-RIPK2 conf inactive | BLA counter inactive
CN(C)c1ccc(/C=C/C(=O)c2ccc3c(c2)OCO3)cc1	NOD2 RIPK2 PPI 54.9 (no result: TLR4 MyD88 comp) | NOD2-RIPK2 conf 48.1 | BLA counter 54.6
C=C1C(=O)[C@]23C[C@H]1CC[C@H]2[C@]1(C)[C@@H](OC(C)=O)CC[C@@](C)(C(=O)OC)[C@H]1C[C@@H]3OC(C)=O	NOD2 RIPK2 PPI 59.3 (no result: TLR9-MyD88 block, TLR4 MyD88 comp) | NOD2-RIPK2 conf 55.5 | BLA counter inactive
CN(C)c1nc(NCc2ccccc2)nc(Oc2ccc(=O)[nH]n2)n1	none
Cc1ccc2c(c1)C1CS(=O)(=O)N(Cc3ccc(F)cc3)CN1C2 (configuration not stated)	none (no result: TLR9-MyD88 block, TLR4 MyD88 comp, Neddyl block, NOD2 RIPK2 PPI)
Cc1cn([C@H]2C[C@H](O)[C@@H](/C=C/C(=O)NCCN3CCCCC3)O2)c(=O)[nH]c1=O	NOD2 RIPK2 PPI 61.4 (no result: TLR9-MyD88 block, TLR4 MyD88 comp) | NOD2-RIPK2 conf inactive | BLA counter inactive
Cc1ccc2[nH]c(=O)c(CN(Cc3cccnc3)Cc3nnnn3CC3CCCO3)cc2c1 (configuration not stated)	none (no result: TLR4 MyD88 comp)

From PubChem BioAssay
